From publication PMC7862700, “An all-to-all approach to the identification of sequence-specific readers for epigenetic DNA modifications on cytosine”

What was measured:
Assay in all cases: DAPPL (digital affinity profiling via proximity ligation, sequencing); 10 mM Tris-HCl pH 7.5, 50 mM NaCl, 1 mM DTT, 4% glycerol, room temperature, 30 min; GST-TFs on glutathione beads, 16-mer random dsDNA library, 0.1% formaldehyde crosslink after washing; high values mean tight binding
Settings in all cases: protein: recombinant; tags: N-terminal GST; dsDNA, one strand shown
FLI1 = biological target: T1, FLI1 (Homo sapiens, UniProt Q01543 1-452)
T1 sequence: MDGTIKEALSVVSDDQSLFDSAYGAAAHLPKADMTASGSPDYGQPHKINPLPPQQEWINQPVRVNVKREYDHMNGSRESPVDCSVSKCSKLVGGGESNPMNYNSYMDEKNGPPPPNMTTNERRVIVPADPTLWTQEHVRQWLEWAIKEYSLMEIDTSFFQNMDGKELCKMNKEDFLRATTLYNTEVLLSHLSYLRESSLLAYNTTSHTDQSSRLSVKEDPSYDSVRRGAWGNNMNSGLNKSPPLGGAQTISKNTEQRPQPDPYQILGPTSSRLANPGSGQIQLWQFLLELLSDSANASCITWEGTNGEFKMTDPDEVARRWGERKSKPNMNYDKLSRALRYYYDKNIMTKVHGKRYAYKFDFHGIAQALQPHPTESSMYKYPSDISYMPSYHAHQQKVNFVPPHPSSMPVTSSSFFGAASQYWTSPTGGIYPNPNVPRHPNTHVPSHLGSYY
In short: (§1)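 Pools were built from human transcription factors expressed in yeast as GST fusions, captured on glutathione beads and DNA-barcoded, along with a tag-only sample. Incubation with 200 nmole of a 16-mer random double-stranded DNA library lasted 30 min at room temperature in Tris/NaCl/DTT/glycerol buffer, and was followed by washing, 0.1% formaldehyde crosslinking, proximity ligation, PCR amplification and Illumina NextSeq500 sequencing. Binding signal is the quotient of each hexamer's read frequency for a factor and its frequency for the tag-only sample.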

SPI1 = SPI1 (Homo sapiens, UniProt P17947 1-270)
In short: as §1

ELK3 = biological target: T2, ELK3 (Homo sapiens, UniProt P41970 1-407)
T2 sequence: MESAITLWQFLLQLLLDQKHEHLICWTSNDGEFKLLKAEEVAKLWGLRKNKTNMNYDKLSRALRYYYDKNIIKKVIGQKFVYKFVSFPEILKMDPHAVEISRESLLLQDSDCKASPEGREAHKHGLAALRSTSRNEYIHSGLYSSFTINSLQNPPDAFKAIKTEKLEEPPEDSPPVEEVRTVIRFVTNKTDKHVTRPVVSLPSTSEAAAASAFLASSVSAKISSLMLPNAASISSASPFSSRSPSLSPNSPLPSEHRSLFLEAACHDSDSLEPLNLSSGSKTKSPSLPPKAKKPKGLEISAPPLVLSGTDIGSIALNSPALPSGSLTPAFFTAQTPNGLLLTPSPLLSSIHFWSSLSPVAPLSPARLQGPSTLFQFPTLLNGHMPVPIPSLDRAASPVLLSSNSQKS
In short: as §1

ELF5 = biological target: T3, ELF5 (Homo sapiens, UniProt Q9UKW6-2 1-255)
T3 sequence: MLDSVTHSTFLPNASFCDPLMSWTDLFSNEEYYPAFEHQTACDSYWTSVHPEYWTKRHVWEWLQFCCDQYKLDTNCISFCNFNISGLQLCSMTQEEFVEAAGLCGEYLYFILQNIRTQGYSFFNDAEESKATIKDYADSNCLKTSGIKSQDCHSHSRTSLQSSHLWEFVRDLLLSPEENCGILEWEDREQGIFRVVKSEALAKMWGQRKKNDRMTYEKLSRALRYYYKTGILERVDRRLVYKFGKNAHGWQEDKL
In short: as §1

CRX = CRX (Homo sapiens, UniProt O43186 1-299)
In short: as §1

Sequence of CRX (O43186 whole entry): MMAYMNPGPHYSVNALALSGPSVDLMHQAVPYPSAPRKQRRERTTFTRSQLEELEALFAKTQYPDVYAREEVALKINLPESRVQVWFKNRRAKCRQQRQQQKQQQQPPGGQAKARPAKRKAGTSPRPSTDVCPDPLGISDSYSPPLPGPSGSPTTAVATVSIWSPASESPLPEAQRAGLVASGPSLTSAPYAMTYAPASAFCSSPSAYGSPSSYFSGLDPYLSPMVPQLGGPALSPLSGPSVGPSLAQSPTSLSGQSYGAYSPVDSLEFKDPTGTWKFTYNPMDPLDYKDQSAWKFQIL

Row | Sequence | binding signal (FLI1) | binding signal (SPI1) | binding signal (ELK3) | binding signal (ELF5) | binding signal (CRX)
1 | TTGTCA | 1.1 fold enrichment (6-mer frequency, TF over GST control) | 1.16 fold enrichment (6-mer frequency, TF over GST control) | 1.13 fold enrichment (6-mer frequency, TF over GST control) | 1.05 fold enrichment (6-mer frequency, TF over GST control) | 
2 | CTGGGC | 1.15 fold enrichment (6-mer frequency, TF over GST control) | 1.05 fold enrichment (6-mer frequency, TF over GST control) | 1.02 fold enrichment (6-mer frequency, TF over GST control) |  | 
3 | TCATGT | 1.14 fold enrichment (6-mer frequency, TF over GST control) | 1.15 fold enrichment (6-mer frequency, TF over GST control) |  | 1.01 fold enrichment (6-mer frequency, TF over GST control) | 
4 | CCCTGA | 1 fold enrichment (6-mer frequency, TF over GST control) | 1.03 fold enrichment (6-mer frequency, TF over GST control) | 1.12 fold enrichment (6-mer frequency, TF over GST control) | 1.06 fold enrichment (6-mer frequency, TF over GST control) | 1.03 fold enrichment (6-mer frequency, TF over GST control)
5 | CGCCTG | 1.11 fold enrichment (6-mer frequency, TF over GST control) | 1.1 fold enrichment (6-mer frequency, TF over GST control) | 1.06 fold enrichment (6-mer frequency, TF over GST control) | 1.12 fold enrichment (6-mer frequency, TF over GST control) | 
6 | AGCGCC | 1.01 fold enrichment (6-mer frequency, TF over GST control) |  | 1.02 fold enrichment (6-mer frequency, TF over GST control) |  | 
7 | AAGGGC | 1.06 fold enrichment (6-mer frequency, TF over GST control) |  | 1.18 fold enrichment (6-mer frequency, TF over GST control) | 1.04 fold enrichment (6-mer frequency, TF over GST control) | 
8 | TGTAAC | 1.29 fold enrichment (6-mer frequency, TF over GST control) | 1.36 fold enrichment (6-mer frequency, TF over GST control) | 1.2 fold enrichment (6-mer frequency, TF over GST control) | 1.21 fold enrichment (6-mer frequency, TF over GST control) | 
9 | CGATGC | 1.13 fold enrichment (6-mer frequency, TF over GST control) | 1.12 fold enrichment (6-mer frequency, TF over GST control) |  |  | 
10 | TGTGCG | 1.03 fold enrichment (6-mer frequency, TF over GST control) |  | 1.01 fold enrichment (6-mer frequency, TF over GST control) | 1.07 fold enrichment (6-mer frequency, TF over GST control) | 
11 | ATGCAG | 1.09 fold enrichment (6-mer frequency, TF over GST control) | 1.06 fold enrichment (6-mer frequency, TF over GST control) |  | 1.06 fold enrichment (6-mer frequency, TF over GST control) | 
12 | GTAGCT | 1.15 fold enrichment (6-mer frequency, TF over GST control) | 1.09 fold enrichment (6-mer frequency, TF over GST control) | 1.07 fold enrichment (6-mer frequency, TF over GST control) | 1.07 fold enrichment (6-mer frequency, TF over GST control) | 1.02 fold enrichment (6-mer frequency, TF over GST control)
13 | ACCATT | 1.22 fold enrichment (6-mer frequency, TF over GST control) | 1.16 fold enrichment (6-mer frequency, TF over GST control) | 1.28 fold enrichment (6-mer frequency, TF over GST control) | 1.15 fold enrichment (6-mer frequency, TF over GST control) | 
14 | ACAGCA | 1.01 fold enrichment (6-mer frequency, TF over GST control) |  | 1.02 fold enrichment (6-mer frequency, TF over GST control) |  | 
15 | TGGCCG | 1.11 fold enrichment (6-mer frequency, TF over GST control) | 1.14 fold enrichment (6-mer frequency, TF over GST control) | 1.14 fold enrichment (6-mer frequency, TF over GST control) |  | 
16 | CATCAT | 1.06 fold enrichment (6-mer frequency, TF over GST control) | 1.11 fold enrichment (6-mer frequency, TF over GST control) |  | 1.07 fold enrichment (6-mer frequency, TF over GST control) | 

Row | Sequence | binding signal (FLI1) | binding signal (SPI1) | binding signal (ELK3) | binding signal (ELF5) | binding signal (CRX)
17 | GCCCAA | 1.04 fold enrichment (6-mer frequency, TF over GST control) | 1.01 fold enrichment (6-mer frequency, TF over GST control) |  |  | 
18 | ACCAAA | 1.01 fold enrichment (6-mer frequency, TF over GST control) | 1.06 fold enrichment (6-mer frequency, TF over GST control) |  |  | 
19 | GGTATC | 1.11 fold enrichment (6-mer frequency, TF over GST control) | 1.02 fold enrichment (6-mer frequency, TF over GST control) |  |  | 
20 | CAAGTT | 1.11 fold enrichment (6-mer frequency, TF over GST control) |  | 1.03 fold enrichment (6-mer frequency, TF over GST control) | 1.03 fold enrichment (6-mer frequency, TF over GST control) | 
21 | CATGAC | 1.23 fold enrichment (6-mer frequency, TF over GST control) | 1.28 fold enrichment (6-mer frequency, TF over GST control) | 1.17 fold enrichment (6-mer frequency, TF over GST control) | 1.12 fold enrichment (6-mer frequency, TF over GST control) | 
22 | ATGCCA | 1.01 fold enrichment (6-mer frequency, TF over GST control) |  |  | 1.01 fold enrichment (6-mer frequency, TF over GST control) | 
23 | TGATAC | 1.13 fold enrichment (6-mer frequency, TF over GST control) | 1.19 fold enrichment (6-mer frequency, TF over GST control) | 1.08 fold enrichment (6-mer frequency, TF over GST control) | 1.1 fold enrichment (6-mer frequency, TF over GST control) | 1.1 fold enrichment (6-mer frequency, TF over GST control)
24 | TATGTC | 1.05 fold enrichment (6-mer frequency, TF over GST control) | 1.06 fold enrichment (6-mer frequency, TF over GST control) | 1.14 fold enrichment (6-mer frequency, TF over GST control) | 1.05 fold enrichment (6-mer frequency, TF over GST control) | 
25 | TGCCCA | 1.21 fold enrichment (6-mer frequency, TF over GST control) | 1.09 fold enrichment (6-mer frequency, TF over GST control) |  | 1.01 fold enrichment (6-mer frequency, TF over GST control) | 
26 | CACGCA | 1.11 fold enrichment (6-mer frequency, TF over GST control) |  | 1.14 fold enrichment (6-mer frequency, TF over GST control) |  | 
27 | CCCCCC | 1.03 fold enrichment (6-mer frequency, TF over GST control) | 1.07 fold enrichment (6-mer frequency, TF over GST control) | 1.12 fold enrichment (6-mer frequency, TF over GST control) | 1.09 fold enrichment (6-mer frequency, TF over GST control) | 
28 | CGTAGC | 1.13 fold enrichment (6-mer frequency, TF over GST control) | 1.04 fold enrichment (6-mer frequency, TF over GST control) |  | 1.05 fold enrichment (6-mer frequency, TF over GST control) | 
29 | CACATG | 1.18 fold enrichment (6-mer frequency, TF over GST control) | 1.11 fold enrichment (6-mer frequency, TF over GST control) | 1.14 fold enrichment (6-mer frequency, TF over GST control) | 1.02 fold enrichment (6-mer frequency, TF over GST control) | 
30 | GCCTGC | 1.03 fold enrichment (6-mer frequency, TF over GST control) | 1.06 fold enrichment (6-mer frequency, TF over GST control) | 1.08 fold enrichment (6-mer frequency, TF over GST control) | 1.09 fold enrichment (6-mer frequency, TF over GST control) | 
31 | TGGGGT | 1.02 fold enrichment (6-mer frequency, TF over GST control) | 1.04 fold enrichment (6-mer frequency, TF over GST control) | 1.17 fold enrichment (6-mer frequency, TF over GST control) | 1.01 fold enrichment (6-mer frequency, TF over GST control) | 
32 | CCAACC | 1.12 fold enrichment (6-mer frequency, TF over GST control) | 1.11 fold enrichment (6-mer frequency, TF over GST control) | 1.06 fold enrichment (6-mer frequency, TF over GST control) | 1.05 fold enrichment (6-mer frequency, TF over GST control) | 
